Assay outcomes from PubChem.
IL1B secr inh: blocks inflammasome-driven IL-1 beta release. THP-1 LPS/ATP IL-1B secretion, AlphaLISA, 16 h; active compounds read low. activity change, % at 57.5 µM. 4.7% of 360,000 active; in the data active = activity change below about -50%; inconclusive = mostly about -30% to -49%
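THP-1 cells pretreated 1 hr with compounds (up to 57.5 uM final), then stimulated with LPS (250 ng/mL final) plus ATP (1.25 mM final); secreted IL-1B measured by AlphaLISA after 16 hr, decreased signal indicating inhibition.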
HT1080-NT tox: kills 2HG-producing HT-1080-NT fibrosarcoma cells; HT-1080-NT fibrosarcoma viability, CellTiter-Glo ATP luminescence, 48 h; Potency, µM (doses to about 46.1 µM), for the others: top-dose activity, negative = less viability, usual class: cytotoxic; 1.6% of 360,000 active;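 note: NT is the 2HG producing partner of a matched IDH1 knockdown line; potency is the fitted concentration of half-maximal effect; 0% = DMSO-treated cells and -100% = media-only wells without cells; nearly all actives have a fitted effect of over 55% in size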
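Luminescent CellTiter-Glo readout after 48 hours of compound exposure at 37 degrees C defined viability of HT-1080-NT cells. Activity was normalized to DMSO wells and cell-free media wells; concentration-response curves were fitted and assigned curve classes.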
HT1080 IDH1KD tx: kills HT-1080 cells with IDH1 knockdown; HT-1080 IDH1 knockdown viability, ATP luminescence, 48 h; Potency, µM (top dose mostly 46.1 µM), without a hit: top-dose activity, negative = toxicity, most hits filed as cytotoxic; 2% of 360,000 active;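 note: potency is the fitted concentration of half-maximal effect; 0% = DMSO wells and -100% = cell-free medium wells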
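Assay cells: HT-1080 with IDH1 knockdown, 750 per well, RPMI/5% FBS. Exposure: 48 h at 37 °C following 2 h pre-incubation. Read: CellTiter-Glo luminescence; fitted concentration-response, curve class assigned.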
DT40 TDP1 CPT: growth inhibition of DT40 Tdp1-/-;hTDP1 cells with camptothecin (screen for TDP1 inhibitors) | chicken DT40 Tdp1-/-;hTDP1 cells + 20 nM CPT, ATP luminescence, 48 h | AID 686979 | Potency, µM (doses to about 46.2 µM), without a hit: at the top dose activity change, negative = growth inhibition, most hits filed as inhibitors | 12% of 420,000 active; note: potency is the fitted concentration of half-maximal effect; nearly all actives have a fitted effect of over 55% in size
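Chicken DT40 Tdp1-/- cells complemented with human TDP1, 400 cells/well, exposed to compounds plus 20 nM camptothecin for at least 48 h at 37 C; viability read as ATP content by CellTiter-Glo luminescence.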
DT40 TDP1 no CPT: qHTS for Inhibitors of human tyrosyl-DNA phosphodiesterase 1 (TDP1): qHTS in cells in absence of CPT. DT40 Tdp1-/- hTDP1 cells, no CPT, ATP luminescence, 48 h. 15% of 420,000 active. Potency, µM (series often up to 46.2 µM), without a hit: at the highest dose activity change, negative = growth inhibition, hits mostly inhibitors; note: potency is the fitted concentration of half-maximal effect; nearly all actives have a fitted effect of over 55% in size
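Readout: luminescence from CellTiter-Glo after 30 min in the dark at RT. Cells: DT40 Tdp1-/- with stable hTDP1, 400/well. Exposure: compounds alone, ≥48 hr, 37 °C.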
Starred values were filed as active, the others as inactive; ? = inconclusive; nt = no result given; ! = not confirmed by another sample; [ ] = remark or other dose. The list is not random: actives were taken first. Their share in the collection is about 19%. Unless noted, calls come from the whole dose curve; as a rule, active = well fitted curve in the direction sought with a large enough effect; inconclusive = small, poorly fitted or top-dose-only effect, or another doubt; inactive = no such curve, though single readings can be large; an effect the other way counts as inactive or inconclusive. Unless noted, % is set by controls: 0 for no effect and ±100 for the full control effect.

SMILES	IL1B secr inh	HT1080-NT tox	HT1080 IDH1KD tx	DT40 TDP1 CPT	DT40 TDP1 no CPT
CCN(CC(=O)NCCc1ccc(S(N)(=O)=O)cc1)Cc1nc2cc(OC)c(OC)cc2c(=O)[nH]1	20	-1%	-1%	1%	-11%
CCc1ccccc1NC(=O)CSc1nnc(-c2cc(OC)c(OC)c(OC)c2)o1	nt	nt	nt	-21%	-24%
Cc1ccc(-c2csc(NC(=O)C3CC(=O)N(Cc4ccco4)C3)n2)cc1 (stereo unspecified)	-65*	-13%	-13%	?	?
COc1ccc(N2C(=O)CC(N3CCN(c4ccc(Cl)cc4)CC3)C2=O)cc1 (stereo unspecified)	-51*	-1%	-5%	2%	11%
OCC(CO)(CO)N=Cc1c(O)ccc2ccccc12	22	?	?	?	?
Cc1coc(C)c1C(=O)CC1(O)C(=O)N(Cc2ccccc2)c2ccccc21 (stereo unspecified)	-16	-8%	-6%	16µM*	23µM*
CCCOc1ccc(F)cc1-c1cc(C(=O)Nc2ccc(OC)nc2)[nH]n1	?	14%	-2%	?	18µM*
CCc1ccc(CNC(=O)c2sc3nc[nH]c(=O)c3c2C)cc1	nt	nt	nt	-16%	?
O=C(Nc1nc(-c2ccccn2)cs1)c1cc(S(=O)(=O)N2CCOCC2)ccc1F	97	?	?	2.6µM*	2.3µM*
Cc1cc(C)c(S(=O)(=O)N2CCN(C(=O)C3COc4ccccc4O3)CC2)c(C)c1 (stereo unspecified)	-2	-18%	-5%	13µM*	9.2µM*
CCCCNC(=O)C1C(c2ccc(C(F)(F)F)cc2)=Nc2ccccc2N1C(=O)c1cccc(C(F)(F)F)c1 (stereo unspecified)	0	6%	9%	?	?
COc1ccccc1N1CCN(C(=O)c2cccc(S(=O)(=O)N3CCCCCC3)c2)CC1	4	-3%[9.24 µM]	-3%	?	18µM*
O=C(Nc1ccc(S(=O)(=O)NCc2ccco2)cc1)c1ccc2ccccc2n1	-11	-4%	0%	?	21µM*
COCCCNc1nc2c(c(=O)n(Cc3ccc(Cl)cc3)c(=O)n2C)n1C	-6	-7%	-1%	-15%	-57%
CCn1ncc(CN2CCCC(CNC(=O)c3ccc(F)cc3)C2)c1C (stereo unspecified)	22	0%	3%	5%	3%
COc1ccc(S(=O)(=O)N2CCC3CC2c2c(-c4ccc(C(F)(F)F)cc4)cccc23)cc1 (stereo unspecified)	10	11%	-22%	4.6µM*	5.2µM*
C/C(=N\N1CCN(C)CC1)c1ccc(Cl)c(Cl)c1	-14	0%	5%	-1%	?
C=CCn1c(N)c(C(=O)NCc2ccco2)sc1=S	?	9%	15%	1%	-1%
CN(C(=O)c1ccc(NC(=O)C2CCCN(C(=O)OC(C)(C)C)C2)cc1)C1CCC1 (stereo unspecified)	-9	-2%	-1%	?	16µM*
Cc1onc(-c2c(Cl)cccc2Cl)c1NC(=O)NC1CCSC1 (stereo unspecified)	13	11%	11%	-8%	-14%
CCOC(=O)c1cc(-c2csc(COc3ccccc3Cl)n2)on1	-24	-2%	-18%	21µM*	16µM*
COc1ccccc1C1C2=C(N=c3s/c(=C/c4cccc(OCC(=O)O)c4)c(=O)n31)c1ccccc1CC2 (stereo unspecified)	5	?	?	3%	-9%
CN1CCN(Cc2c(O)ccc3occ(C(=O)c4ccccc4)c23)CC1	-1	9%	9%	?	-19%
CCN(CC(=O)Nc1c(F)cccc1F)C(=O)c1cc(C)oc1C	-2	4%	8%	-5%	3%
